Laboratory results as given in PubChem BioAssay (NCI).
About 83,000 compounds went through this panel and 20% of them were active in at least one assay; those are over-represented in the sample as a whole.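 Testing used 96-well plates and a 48-hour single-concentration exposure. Example: -40 means 40% of the starting cells died.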 Unmarked numbers belong to inactive results. Active and inactive are the calls of the source. Rule for the calls: active = growth percent below 10; inactive = the rest.

Columns and labels:
Assay in all cases: NCI-60 one-dose screen, 48 h (100 = growth as untreated, 0 = no growth, -100 = all killed)
NCI-H23 lung = settings: 10 µM unless noted
NCI-H226 lung = settings: 10 µM unless noted
NCI-H322M lung = settings: 10 µM unless noted
HOP-62 NSCLC = settings: 10 µM unless noted
NCI-H460 lung = settings: 10 µM unless noted
HOP-92 NSCLC = settings: 10 µM unless noted
NCI-H522 lung = settings: 10 µM unless noted
A549/ATCC NSCLC = settings: 10 µM unless noted
786-0 renal = settings: 10 µM unless noted
COLO 205 colon = settings: 10 µM unless noted
DU-145 prostate = settings: 10 µM unless noted
K-562 leukemia = settings: 10 µM unless noted
MALME-3M melanoma = settings: 10 µM unless noted
MDA-MB-231 breast = settings: 10 µM unless noted
RXF 393 renal = settings: 10 µM unless noted
SF-268 CNS = settings: 10 µM unless noted
SF-295 CNS = settings: 10 µM unless noted
SF-539 CNS = settings: 10 µM unless noted
M14 melanoma = settings: 10 µM unless noted
UACC-257 melanoma = settings: 10 µM

SMILES | growth (NCI-H23 lung) | growth (NCI-H226 lung) | growth (NCI-H322M lung) | growth (HOP-62 NSCLC) | growth (NCI-H460 lung) | growth (HOP-92 NSCLC) | growth (NCI-H522 lung) | growth (A549/ATCC NSCLC) | growth (786-0 renal) | growth (COLO 205 colon) | growth (DU-145 prostate) | growth (K-562 leukemia) | growth (MALME-3M melanoma) | growth (MDA-MB-231 breast) | growth (RXF 393 renal) | growth (SF-268 CNS) | growth (SF-295 CNS) | growth (SF-539 CNS) | growth (M14 melanoma) | growth (UACC-257 melanoma)
CC(=O)NC(C)(C)C(=O)N1CCC[C@H]1C(=O)NC(C)(C)C(=O)N[C@@H](C)C(=O)NC(C)(C)C(=O)NC(C)(C)C(=O)N[C@@H](CCC(N)=O)C(=O)NC(C)(C)C(=O)N[C@H](C(=O)NC(C)(C)C(=O)NCC(=O)N[C@@H](CC(C)C)C(=O)NC(C)(C)C(=O)N1CCC[C@H]1C(=O)N[C@H](C(=O)NC(C)(C)C(=O)NC(C)(C)C(=O)N[C@@H](CCC(N)=O)C(=O)N[C@@H](CCC(N)=O)C(=O)N[C@H](CO)Cc1ccccc1)C(C)C)C(C)C | 21.1% [4.25 µM] | 29.8% [4.25 µM] | 71.1% [4.25 µM] | 41% [4.25 µM] | 29.9% [4.25 µM] | -10.1% [4.25 µM] (active) | 10.6% [4.25 µM] | 26.7% [4.25 µM] | 80.5% [4.25 µM] | -25.1% [4.25 µM] (active) | 43.5% [4.25 µM] | 22.2% [4.25 µM] | -10.6% [4.25 µM] (active) | 36.5% [4.25 µM] | 18% [4.25 µM] | 32.9% [4.25 µM] | 22.2% [4.25 µM] | 24.5% [4.25 µM] | 51.3% [4.25 µM] | –
CCC(C)[C@H]1OC(=O)[C@H](C(C)C)N(C)C(=O)[C@@H](C(C)C)OC(=O)[C@H](C(C)C)N(C)C(=O)[C@@H](C(C)CC)OC(=O)[C@H](C(C)C)N(C)C1=O (stereo partly specified) | 8.83% (active) | 19.2% | 8.61% (active) | 8.79% (active) | 9.08% (active) | -19.8% (active) | -2.93% (active) | 12.9% | 10.4% | -91.8% (active) | 22% | 8.02% (active) | 7.55% (active) | 2.72% (active) | 17.2% | 22.1% | 6.32% (active) | 13.8% | 17.6% | –
CCN1C(=O)N(CC)C2SC(N/N=C/c3ccccc3F)=NC21 (stereo unspecified) | 31.6% | 45.1% | 53.3% | 30.9% | 4.97% (active) | 8.68% (active) | -35.6% (active) | 27.3% | 30.6% | -47.6% (active) | 16.6% | 9.76% (active) | 71.1% | 24.1% | 46.4% | 45.4% | 11.6% | -16.7% (active) | 17.2% | 61%
O=C(NNc1nc2cc(F)c(F)cc2n2cccc12)c1cccnn1 | 25.9% | 4.29% (active) | 26.2% | 20.2% | 8.06% (active) | 75.4% | -8.32% (active) | 14.1% | 19.2% | 9.86% (active) | 24.3% | 13.3% | 17.8% | 32.4% | 40.1% | 14% | 8.56% (active) | 0.368% (active) | 11.2% | 5.44% (active)
O=C1c2c(c3c4cc(O)ccc4oc3c3[nH]c4ccccc4c23)C(=O)N1O | 2.57% (active) | 63.6% | 2.25% (active) | -25.6% (active) | -6.86% (active) | -8.01% (active) | -5.7% (active) | 43.5% | 2.62% (active) | 61.5% | 11.3% | 14.4% | 9.51% (active) | 26% | – | 17.4% | 10.2% | -15% (active) | -4.66% (active) | 22.1%
Cn1c2ccccc2c2c3c(c4c5ccc(Br)cc5oc4c21)C(=O)N(O)C3=O | 80% | 70.9% | 96.8% | 59.8% | 42.3% | 81.6% | 48.7% | 85.6% | 89.8% | 86.7% | 86.1% | 61.7% | 113% | 94.5% | – | 78.6% | 53.4% | 96.2% | 89.3% | 94.2%
CN(C)C(=O)c1ccccc1-n1cnc2ccccc2c1=O | 99.3% | 102% | 98.5% | 112% | 101% | 117% | 101% | 99.2% | 101% | 109% | 105% | 108% | 103% | 100% | 107% | 94.6% | 103% | 95.5% | 101% | 98.5%
CC(C)=CCC[C@](C)(O)[C@H]1CC[C@]2(C)[C@@H]1CC[C@@H]1[C@@]3(C)CCC(NC(=O)c4ccccc4C(=O)O)C(C)(C)[C@@H]3CC[C@]12C (stereo partly specified) | 85.8% | 89.7% | 104% | 104% | 110% | 75.6% | 95.3% | 93.1% | 99.9% | -10.3% (active) | 96.4% | 90.8% | 31.8% | 82.6% | 101% | 95.3% | 100% | 89.3% | 57.8% | 30.5%
Cc1nc(-c2cc3ccccc3c(N3CCN(C)CC3)n2)cs1 | 99.9% | 101% | 106% | 98.1% | 103% | 61.1% | 94% | 97.7% | 93.2% | 88.5% | 109% | 91.5% | 96.5% | 90.3% | – | 87.3% | 93.1% | 85.2% | 95.4% | 101%
CC1OC(O[C@@H]2[C@H](O)C(CO)OC(O[C@H]3COC(O[C@H]4CC[C@]5(C)[C@H]6CC[C@]78OC[C@@]9(CCC(C)(C)C[C@H]97)[C@H](O)C[C@@]8(C)[C@]6(C)CC[C@H]5C4(C)C)[C@@H](OC4OC(CO)[C@@H](O)[C@@H](O)[C@@H]4O)[C@@H]3O)[C@H]2OC2OC[C@@H](O)[C@@H](O)[C@@H]2O)[C@@H](O)[C@@H](O)[C@H]1O (stereo partly specified) | -62.7% (active) | -40% (active) | -78.2% (active) | -81% (active) | -65.2% (active) | -39.3% (active) | -72.4% (active) | -67.7% (active) | -80.9% (active) | -74.5% (active) | -79.7% (active) | – | -70.6% (active) | -72.2% (active) | -92% (active) | -65.9% (active) | -92.3% (active) | -80.5% (active) | -80.7% (active) | -76.2% (active)
COc1ccc2c(c1)c(-c1nn3c(=O)cc(-c4ccccc4)nc3s1)cn2C | 63% | 21.1% | 65.2% | 43.2% | 21.7% | 18.7% | -34% (active) | 56.7% | 37.8% | 27.2% | 63.8% | – | 35.5% | 55.3% | 35.4% | 64.9% | 28.8% | 16% | 35.4% | –
C=CCn1c(SCC(=O)Nc2cccc(C(=O)/C=C/c3ccccc3)c2)nc2ccccc2c1=O | 77.2% | 78.1% | 91.5% | 113% | 91.8% | 76.1% | 86.2% | 82.6% | 100% | 120% | 77.4% | – | 100% | 94.4% | 83.3% | 92% | 95.7% | 77.1% | 77.1% | 118%
COc1cc2c3c(n(CCCNCC4CC4)c(=O)c2cc1OC)-c1cc2c(cc1C3=O)OCO2 | -52.6% (active) | 61.9% | 66.9% | -85.8% (active) | -58.7% (active) | 90.8% | -66.1% (active) | -85.1% (active) | -98.2% (active) | 38% | -52.9% (active) | – | 71.1% | -73.6% (active) | 43.9% | 45.6% | 22.3% | -88% (active) | 31.9% | –
Cc1cc(=O)n2nc(-c3c[nH]c4ccccc34)sc2n1 | 92.6% | 98.6% | 93.4% | 101% | 100% | 98.4% | 90.4% | 96.3% | 106% | 102% | 107% | – | 85% | 90.6% | 105% | 102% | 103% | 92.7% | 107% | –
C/C(Cc1ccc(Cl)cc1)=C(/c1ccccc1)c1ccc(OCCN)cc1 | 98.2% | 91.4% | 99.8% | 108% | 104% | 91.6% | 96.1% | 99.1% | 106% | 103% | 106% | – | 88.5% | 98.7% | 102% | 94.2% | 99.7% | 99.7% | 95.7% | 106%
